pS6 MEF inh: reduces mTORC1 signaling in Tsc2 and p53 null MEF cells; AID 493208; Potency, µM (doses to about 38.3 µM), without a hit: at the highest dose activity change, negative = inhibition, usual class: inhibitors; hit rate 0.78% among 44,000; Tsc2-/- p53-/- MEF, phospho-rpS6 immunofluorescence/PI, 24 h;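 further: potency means the concentration at half of the fitted maximal effect; plate controls were DMSO for no effect and rapamycin for full effect; nearly all actives have a fitted effect of over 50% in size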
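Tsc2-/-, p53-/- MEFs (empty-vector stable line) in DMEM + 10% FBS were treated with compounds 24 h at 37 degree Celsius, fixed, and immunostained for phospho-rpS6 (Alexa-488) with propidium iodide counterstain. Laser-scanning cytometry gave % positive cells, normalized against 7.5 nM rapamycin and DMSO.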
S16 viability: cytotoxicity in S16 Pmp22-F2sN Schwann cells; S16 Pmp22-F2sN Schwann cells viability, CellTiter-Glo, 24 h; Potency, µM (series often up to 57.5 µM), inactives show at the top dose activity change, negative = cytotoxicity, hits mostly cytotoxic; hit rate 0.48% among 43,000; further: potency means the concentration at half of the fitted maximal effect; on the % scale 0 is the no-effect control and ±100 the full control effect; nearly all actives have a fitted effect of over 65% in size
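CellTiter-Glo counter-screen, qHTS, 1536-well. Cells: S16(c9) Pmp22-F2sN, 500-1,000/well in DMEM + 10% FBS. Cpd 23 nL pin transfer, 24 h, 37C/5% CO2. Read: luminescence, CCD imager.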
PTAP-TSG101 blk: TSG101-PTAP interaction inhibition, HIV-1 budding; Fluorescence polarization, FITC-PTAP peptide/Tsg101, 20 min; AID 1347069; 44,000 tested, under 10 active; Potency, µM (series often up to 115 µM), usual class: inhibitors; further: potency means the concentration at half of the fitted maximal effect; 0% is about no effect
Target sequence (Q99816 whole entry, looked up): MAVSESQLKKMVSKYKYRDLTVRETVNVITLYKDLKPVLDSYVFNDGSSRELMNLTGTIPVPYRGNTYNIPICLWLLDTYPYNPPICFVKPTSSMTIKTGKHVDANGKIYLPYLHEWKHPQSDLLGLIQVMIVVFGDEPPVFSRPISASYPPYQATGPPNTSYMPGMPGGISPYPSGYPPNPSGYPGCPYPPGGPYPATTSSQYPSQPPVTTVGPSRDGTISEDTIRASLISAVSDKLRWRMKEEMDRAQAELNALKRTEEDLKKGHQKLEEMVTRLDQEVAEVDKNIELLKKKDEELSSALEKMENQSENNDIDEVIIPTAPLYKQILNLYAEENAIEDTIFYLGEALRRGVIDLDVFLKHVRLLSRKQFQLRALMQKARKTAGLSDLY
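Steps: Tsg101 binding domain (10 uM final) in HEPES pH 7.5/NaCl/Tween 20/EDTA/TCEP; add compound; add FITC-PTAP peptide (50 nM final); incubate 20 min r.t.; read polarization.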
GALK inhibitor: GALK (human) enzyme inhibition. Potency, µM (doses to about 57.5 µM), inactives show at the top dose activity, negative = inhibition, most hits filed as inhibitors. recombinant GALK, Kinase-Glo ATP luminescence, 1 h. P51570. 44,000 tested, under 10 active;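 further: plate controls were full GALK reaction for no effect and reaction lacking GALK for full effect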
Target sequence (P51570 whole entry, looked up): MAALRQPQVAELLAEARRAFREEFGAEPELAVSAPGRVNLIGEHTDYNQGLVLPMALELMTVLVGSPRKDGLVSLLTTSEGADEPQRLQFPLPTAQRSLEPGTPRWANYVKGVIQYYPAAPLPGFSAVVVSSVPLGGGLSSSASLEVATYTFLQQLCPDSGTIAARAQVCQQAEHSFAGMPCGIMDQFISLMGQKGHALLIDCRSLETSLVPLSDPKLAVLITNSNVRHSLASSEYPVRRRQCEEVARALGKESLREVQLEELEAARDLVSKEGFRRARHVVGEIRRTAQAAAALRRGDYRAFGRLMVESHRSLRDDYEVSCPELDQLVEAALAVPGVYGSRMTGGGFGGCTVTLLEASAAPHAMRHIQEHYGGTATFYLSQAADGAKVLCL
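Luminescent ATP-depletion readout (Kinase-Glo Plus, 10 min) after 1 h RT reaction of 5 nM GALK, 35 uM ATP, 100 uM galactose, pH 8.0 HEPES buffer. Decreased kinase activity scored as inhibition.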
PMP22 txn: PMP22 gene transcription modulation | S16 Pmp22-F2sN Schwann cells, FLuc/NLuc coincidence luminescence, 24 h | Potency, µM (doses to about 57.5 µM), without a hit: at the top dose activity change, negative = inhibition, most hits filed as inhibitors | hit rate 2% among 43,000 | AID 1508649; active means clear falling dose curves in both reporters; inconclusive means both reporters move, but less clearly or upward; inactive means either reporter flat; the % is the NLuc reporter signal; further: potency means the concentration at half of the fitted maximal effect; on the % scale 0 is the no-effect control and ±100 the full control effect
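Luminescent read-out of sequential FLuc and NLuc signals from a reporter embedded in the Pmp22 3' UTR of S16 Schwann cells, taken after 24 h compound exposure at 37C; compounds reducing both signals score as inhibitors of expression.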
NLuc sat counter: inhibits NanoLuc at saturating substrate, PMP22 counter-screen | Potency, µM (doses to about 57.5 µM), without a hit: top-dose activity change, negative = inhibition, most hits filed as inhibitors | shares compounds with PMP22 txn | Secreted NLuc enzyme (filtered S16 cell medium), Nano-Glo luminescence | hit rate 4% among 690; further: potency means the concentration at half of the fitted maximal effect; on the % scale 0 is the no-effect control and ±100 the full control effect
NLuc Km counter: inhibits NanoLuc under Km conditions, PMP22 counter-screen; shares compounds with PMP22 txn; secreted NLuc enzyme, coelenterazine luminescence, Km conditions; Potency, µM (series often up to 57.5 µM), for the others: at the highest dose activity change, negative = inhibition, actives largely listed as inhibitors; hit rate 5% among 690; further: potency means the concentration at half of the fitted maximal effect; on the % scale 0 is the no-effect control and ±100 the full control effect
FLuc ctr PMP22: counter-screen for PMP22 expression modulators: firefly luciferase inhibition. shares compounds with PMP22 txn. purified P. pyralis FLuc, luminescence, 10 min. Potency, µM (highest dose often 57.5 µM), without a hit: at the top dose activity, negative = inhibition, actives largely listed as inhibitors. 690 tested, under 10 active. AID 1508640; further: % of control where 0% means no effect
S16 viab conf: confirmation of cytotoxicity in S16 Pmp22-F2sN Schwann cells (luciferase reporters placed in the Pmp22 gene) | shares compounds with PMP22 txn | S16 Schwann cells viability, CellTiter-Glo ATP luminescence, 24 h | Potency, µM (doses to about 57.5 µM), for inactives: at the highest dose activity change, negative = viability loss, hits mostly cytotoxic | hit rate 7% among 690 | AID 1508641; further: potency means the concentration at half of the fitted maximal effect; on the % scale 0 is the no-effect control and ±100 the full control effect
PMP22 txn conf: confirmation of modulators of PMP22 gene transcription in S16 cells. S16 Schwann cells Pmp22-F2sN, dual luciferase, 24 h. AID 1508646. Potency, µM (doses to about 57.5 µM), without a hit: at the top dose activity change, negative = inhibition, usual class: inhibitors. hit rate 22% among 690. shares compounds with PMP22 txn; active means clear falling dose curves in both reporters; inconclusive means both reporters move, but less clearly or upward; inactive means either reporter flat; the % is the FLuc reporter signal; further: potency means the concentration at half of the fitted maximal effect
PMP22 HiBiT cnf: confirmation of modulators of rat PMP22 protein expression | Potency, µM (highest dose often 27.9 µM), for the others: at the highest dose activity change, negative = inhibition, actives largely listed as inhibitors | 95 tested, under 10 active | shares compounds with PMP22 txn | S16 Schwann cells Pmp22-HiBiT, luminescence, 48 h
Numbers without * were called inactive; i = inactive; ? = inconclusive; . = not tested or not shown. Compounds with a hit are over-represented: about 2.8% of the library has one in this group of screens. Unless noted, the call rests on the fitted dose curve; in most records, active means well fitted curve in the direction sought with a large enough effect; inconclusive means small, poorly fitted or top-dose-only effect, or another doubt; inactive means no such curve, though single readings can be large; an effect the other way counts as inactive or inconclusive.

SMILES	pS6 MEF inh	S16 viability	PTAP-TSG101 blk	GALK inhibitor	PMP22 txn	NLuc sat counter	NLuc Km counter	FLuc ctr PMP22	S16 viab conf	PMP22 txn conf	others
COc1ccccc1CNC(=O)CCCCn1c(=O)c2ccccc2n(Cc2ccccc2C)c1=O	-8.4%	-4.5%	i	-0.1%	14.1µM*	-16.3%	?	1.9%	-25.7%	?
Cc1ccccc1S(=O)Cc1ccc(C(=O)N2CCN(c3cccc(C)c3C)CC2)o1 (configuration not stated)	?	-25.3%	i	0.0%	?	.	.	.	.	.
CC1CCc2c(cc(-c3ccccc3)n2-c2ccc(C(=O)NC(C)C)cc2)C1 (configuration not stated)	-14.2%	13.4%	i	2.5%	13.4µM*	-13.0%	-3.8%	-15.5%	6.5%	?
CC(=O)Nc1cccc(-c2nnc(SCC(=O)c3cc([N+](=O)[O-])ccc3Br)o2)c1	?	?	i	-1.3%	12.1µM*	10.9µM*	12.2µM*	?	8.5%	17.2µM*
CCOCCCNC(=O)c1ccc(-n2c(-c3ccccc3)cc3c2CCCC3)cc1	-13.1%	?	i	1.4%	?	.	.	.	.	.
CCSc1ncc(Cl)c(C(=O)Nc2sc3c(c2C(=O)NCCCOC)CCCC3)n1	0.0%	-5.2%	i	3.3%	4.4%	.	.	.	.	.
CCS(=O)(=O)c1cccc(C(=O)N2CCN(c3nc4c(C)ccc(Cl)c4s3)CC2)c1	-21.1%	?	i	-3.7%	?	.	.	.	.	.
CCOc1ccccc1CNC(=O)CSc1nnc(C)c2c(C)n(-c3ccccc3)nc12	-12.1%	0.5%	i	3.4%	-27.0%	.	.	.	.	.
CCOc1ccc(-c2nc(CSCC(=O)NCCc3ccccc3)c(C)o2)cc1	3.2%	-28.8%	i	-2.4%	?	?	?	19.3µM*	-23.6%	-89.8%
Cc1ccc(C)c(N2CCN(c3nc4ccccc4n4nnnc34)CC2)c1	1.0%	17.5%	i	6.0%	-6.5%	.	.	.	.	.
COc1ccc(S(=O)(=O)N(CC(=O)Nc2ccc(OC)cc2OC)c2ccc(Cl)cc2)cc1	-10.4%	17.8%	i	3.2%	?	.	.	.	.	.
CCN(CC)CCn1c2c(c(SCC(=O)Nc3cccc(C(F)(F)F)c3)nc1=O)CCC2	-0.2%	-15.8%	i	0.0%	16µM*	-10.2%	0.5%	-1.4%	-8.3%	?
O=C(CCCCn1c(=O)c2ccccc2n(CC(=O)Nc2ccc(F)cc2F)c1=O)NCc1ccccc1Cl	-1.7%	18.1%	i	3.5%	16.3µM*	-4.1%	-5.0%	0.6%	-7.9%	?
Cc1ccc(OCC(=O)Nc2ccc3nc(SCC(=O)N4CCc5ccccc54)sc3c2)cc1	-0.2%	0.3%	i	0.0%	2.38µM*	-2.9%	-1.6%	-8.0%	-11.3%	7.27µM*	PMP22 HiBiT cnf=?
CCN(CC)CCN(C(=O)c1ccc(C(=O)OC)cc1)c1nc2ccc(Cl)cc2s1	-7.2%	1.2%	i	-0.1%	?	.	.	.	.	.
COc1ccccc1NC(=O)Cn1nnc(C(=O)NCc2cccs2)c1N	-11.7%	-9.4%	i	0.0%	1.21µM*	-3.9%	-0.9%	-0.5%	6.4%	?
CCOc1ccc2oc(=O)cc(CN3CCN(Cc4ccc(F)cc4)CC3)c2c1	-5.3%	?	i	-3.2%	14.1µM*	-9.4%	8.9%	-3.3%	-8.6%	-16.8%
CN(C)c1ccc(CNS(=O)(=O)c2ccc(-c3cc(C(F)(F)F)on3)s2)cc1	-2.0%	-3.8%	i	0.3%	0.4%	.	.	.	.	.
COc1ccccc1CNC(=O)CSc1nnc(C)c2c(C)n(-c3ccccc3)nc12	0.0%	?	i	0.2%	15µM*	?	4.4%	-2.9%	-1.0%	?	PMP22 HiBiT cnf=?
CSc1nc2sc3c(c2c(=O)n1-c1ccc(C)cc1)CCCC3	-0.8%	20.0%	i	-1.5%	14.1µM*	4.85µM*	?	4.5%	6.1%	?
CCS(=O)(=O)c1nc(S(=O)(=O)c2ccc(Cl)cc2)c(NCc2ccccc2Cl)s1	-15.5%	-25.8%	i	-11.7%	4.8µM*	?	?	8.1%	4.1%	-20.6%
CCc1ccccc1NC(=O)Cn1nnc(C(=O)NCc2cccs2)c1N	-3.5%	-16.0%	i	6.6%	?	-6.8%	2.0%	-7.4%	-8.5%	?
Cc1[nH]c2ccccc2c1C1(O)C(=O)N(Cc2ccccc2)c2ccc(Br)cc21 (configuration not stated)	?	-9.4%	i	0.3%	16µM*	-16.0%	?	-1.3%	?	?
Cc1ccccc1Cn1c(=O)n(CCCCC(=O)NCc2ccc3c(c2)OCO3)c(=O)c2ccccc21	?	-3.2%	i	-4.2%	?	.	.	.	.	.
Cc1cccc(CCn2c(=O)c3ccccc3n(CC(=O)Nc3ccccc3F)c2=O)c1	-18.7%	24.7%	i	2.6%	16µM*	-1.6%	4.0%	2.5%	-8.0%	-21.7%
CCc1nn(CC(=O)NCc2ccccc2Cl)c(=O)c2cc3ccccc3n12	-13.3%	0.3%	i	-1.5%	?	.	.	.	.	.
COc1ccc(-c2noc(CSc3nnc(C)n3-c3ccc(F)cc3)n2)cc1	-5.0%	-10.0%	i	1.4%	?	?	?	?	-9.1%	-27.2%

From PubChem
